# Reference: PubChem BioAssay (NCATS)
# Results filed as inconclusive are left out. Where a call stands in place of a potency, no number is given. Values without a mark were called inactive. Calls of active or inactive are those of the source. The call rests on the fitted dose curve; in most records, active means well fitted curve in the direction sought with a large enough effect; inconclusive means small, poorly fitted or top-dose-only effect, or another doubt; inactive means no such curve, though single readings can be large; an effect the other way counts as inactive or inconclusive.
# Key:
# [1] = qHTS Screen of the MIPE 4.0 Collection Against Ewings Sarcoma (TC32) (AID 1259256); further: nearly all actives have a fitted effect of over 45% in size; further: potency means the concentration at half of the fitted maximal effect
# Method in brief: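 Viability screen: 48 h incubation at 37C, 95% humidity, 5% CO2 with serially titrated compound, followed by CellTiter-Glo readout.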
# [2] = qHTS assay to identify small molecule inhibitors of chordoma cells - UCH-1 (AID 1259355); further: nearly all actives have a fitted effect of over 55% in size
# Method in brief: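 Screening used approved and investigational drugs in 15-point titration against 800 seeded cells per well. A fixed combination of auranofin with camptothecin, doxorubicin, rubitecan and topotecan followed compound addition, and growth was scored by CellTiter-Glo after 48hr.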
# [3] = qHTS assay to identify small molecule inhibitors of chordoma cells - UCH-2 (AID 1259356); further: series mostly up to about 46 µM
# [4] = Identifying Small Molecule Inhibitors of Pancreatic Cancer Stem Cells (A2780, Spheroid) (AID 1259357); conditions: Potency: A2780 spheroid viability;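 further: compound exposure lasted 48 h before the ATP luminescence read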; further: potency means the concentration at half of the fitted maximal effect
# Method in brief: (§1)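 Endpoint: ATP-based luminescence, 48 h drug exposure. Bortezomib at 9.2 uM final as full-kill control; DMSO vehicle as negative control; activity normalized between vehicle and cell-free wells.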
# [5] = Identifying Small Molecule Inhibitors of Pancreatic Cancer Stem Cells (SN12C, Adherent) (AID 1259358);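 further: cell survival measured after 48 h of compound exposure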; further: potency means the concentration at half of the fitted maximal effect
# Method in brief: (§2)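 Monolayer and spheroid cultures are compared. Spheroids form over 14 days in stem cell medium on hydrogel-coated low-attachment plates, then are exposed to compound for 48 h before CellTiter-Glo luminescence.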
# [6] = Identifying Small Molecule Inhibitors of Pancreatic Cancer Stem Cells (SN12C, Spheroid) (AID 1259360); conditions: Potency: SN12C spheroid viability
# Method in brief: as §1
# [7] = Identifying Small Molecule Inhibitors of Pancreatic Cancer Stem Cells (A278, Adherent) (AID 1259361);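 further: viability read after 48 h compound exposure; nearly all actives have a fitted effect of over 35% in size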
# Method in brief: as §2
# [8] = P-glycoprotein substrates identified in KB-3-1 adenocarcinoma cell line, qHTS therapeutic library screen (AID 1346986); further: nearly all actives have a fitted effect of over 60% in size
# Method in brief: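 In 1536-well format, 500 cells/well received pinned compound titrations and were incubated 72 h, 5% CO2. Viability was read by CellTiter-Glo; cytotoxic if AC50 < 10 uM and efficacy >50%.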
smiles,measurement,setting,value
CCCC(CCC)C(=O)O,Potency,[1],inactive
same,Potency,[2],inactive
same,outcome,[3],inactive
Cc1cnc(NC(=O)C2=C(O)c3ccccc3S(=O)(=O)N2C)s1,Potency,[1],inactive
same,Potency,[2],inactive
same,outcome,[3],inactive
O=C(O)COCCN1CCN(C(c2ccccc2)c2ccc(Cl)cc2)CC1 (stereo not drawn),Potency,[1],inactive
same,Potency,[2],inactive
same,outcome,[3],inactive
N=c1nc(N2CCCCC2)cc(N)n1O,Potency,[1],inactive
same,Potency,[2],inactive
same,outcome,[3],inactive
O=c1[nH]cnc2[nH]ncc12,Potency,[1],inactive
same,Potency,[2],inactive
same,outcome,[3],inactive
CCCS(=O)(=O)Nc1ccc(F)c(C(=O)c2c[nH]c3ncc(-c4ccc(Cl)cc4)cc23)c1F,Potency,[1],20.9 µM (active)
CC(C[N+](C)(C)C)OC(N)=O (stereo not drawn),Potency,[1],inactive
same,Potency,[2],inactive
same,outcome,[3],inactive
c1ccc([C@H]2CN3CCSC3=N2)cc1,Potency,[1],inactive
same,Potency,[2],inactive
same,outcome,[3],inactive
NCCCC(N)(C(=O)O)C(F)F (stereo not drawn),Potency,[1],inactive
same,Potency,[2],inactive
same,outcome,[3],inactive
CCOC(=O)C1=C[C@]2(CC)CCCN3CCc4c(n1c1ccccc41)[C@@H]32,Potency,[1],18.7 µM (active)
same,Potency,[2],inactive
same,outcome,[3],inactive
COc1ccccc1-c1cccc(-c2c(O)c3cc(C#N)c(Cl)cc3[nH]c2=O)c1,Potency,[1],inactive
Cn1cnc2c(F)c(Nc3ccc(Br)cc3Cl)c(C(=O)NOCCO)cc21,Potency,[1],20.9 µM (active)
OC[C@H](Cc1ccccc1)Nc1nc(Oc2ccc3c(c2)CCC3)nc2c1ncn2Cc1ccc(-c2ccccc2)cc1,Potency,[1],6.62 µM (active)
NC[C@H](O)c1ccc(O)c(O)c1,Potency,[1],inactive
same,Potency,[2],inactive
same,outcome,[3],inactive
Cn1cnc([N+](=O)[O-])c1Sc1ncnc2nc[nH]c12,Potency,[1],3.32 µM (active)
same,Potency,[2],inactive
same,outcome,[3],inactive
Nc1nc2[nH]cc(CCc3ccc(C(=O)N[C@@H](CCC(=O)O)C(=O)O)cc3)c2c(=O)[nH]1,Potency,[1],0.662 µM (active)
same,Potency,[2],inactive
same,outcome,[3],inactive
same,Potency,[4],inactive
same,Potency,[5],0.662 µM (active)
same,Potency,[6],inactive
CCCCNc1cc(C(=O)O)cc(S(N)(=O)=O)c1Oc1ccccc1,Potency,[1],inactive
same,Potency,[2],inactive
same,outcome,[3],inactive
N[C@@H]1CONC1=O,Potency,[1],inactive
same,Potency,[2],inactive
same,outcome,[3],inactive
Cc1[nH]c(=O)c(C#N)cc1-c1ccc2nccn2c1,Potency,[1],inactive
same,Potency,[2],inactive
same,outcome,[3],inactive
same,Potency,[5],inactive
same,Potency,[6],inactive
same,IC50 (viability decrease),[7],inactive
NNCCc1ccccc1,Potency,[1],11.8 µM (active)
same,Potency,[2],inactive
same,outcome,[3],inactive
CC(C)(C)NCC(O)c1ccc(O)c(CO)c1 (stereo not drawn),Potency,[1],inactive
same,Potency,[2],inactive
same,outcome,[3],inactive
Cc1[nH]c(=O)c(C#N)cc1-c1ccncc1,Potency,[1],inactive
same,Potency,[2],inactive
same,outcome,[3],inactive
CCn1cc(C(=O)O)c(=O)c2cc(F)c(N3CCNC(C)C3)c(F)c21 (stereo not drawn),Potency,[1],inactive
same,Potency,[2],inactive
same,outcome,[3],inactive
Nc1ccc(S(=O)(=O)Nc2ccnn2-c2ccccc2)cc1,Potency,[1],inactive
same,Potency,[2],inactive
same,outcome,[3],inactive
O=C1CCc2cc(OCCCCc3nnnn3C3CCCCC3)ccc2N1,Potency,[1],inactive
same,Potency,[2],inactive
same,outcome,[3],inactive
Cc1ccc(N(CC2=NCCN2)c2cccc(O)c2)cc1,Potency,[1],16.6 µM (active)
same,Potency,[2],inactive
same,outcome,[3],inactive
CC(=O)Oc1ccccc1C(=O)O,Potency,[1],11.8 µM (active)
same,Potency,[2],inactive
same,outcome,[3],inactive
Oc1ccc(C2CNCCc3c2cc(O)c(O)c3Cl)cc1 (stereo not drawn),Potency,[1],inactive
same,Potency,[2],inactive
same,outcome,[3],inactive
O=C1CCC(N2C(=O)c3ccccc3C2=O)C(=O)N1 (stereo not drawn),Potency,[1],0.0037 µM (active)
same,Potency,[2],inactive
same,outcome,[3],inactive
Nc1nc2c(ncn2COCCO)c(=O)[nH]1,Potency,[1],inactive
same,Potency,[2],inactive
same,outcome,[3],inactive
O=NN(CCCl)C(=O)NCCCl,Potency,[1],inactive
same,Potency,[2],inactive
same,outcome,[3],inactive
CCc1ccc(CCOc2ccc(CC3SC(=O)NC3=O)cc2)nc1 (stereo not drawn),Potency,[1],inactive
same,Potency,[2],inactive
same,outcome,[3],inactive
same,Potency,[5],inactive
same,Potency,[6],inactive
Cc1c(C)c2c(c(C)c1O)CCC(C)(COc1ccc(CC3SC(=O)NC3=O)cc1)O2 (stereo not drawn),Potency,[1],inactive
same,Potency,[2],inactive
same,outcome,[3],inactive
same,Potency,[5],inactive
same,Potency,[6],inactive
O=c1n(CCCN2CCN(c3cccc(Cl)c3)CC2)nc2ccccn12,Potency,[1],inactive
same,Potency,[2],inactive
same,outcome,[3],inactive
CC(C)NCC(O)COc1ccc(COCCOC(C)C)cc1 (stereo not drawn),Potency,[1],inactive
same,Potency,[2],inactive
same,outcome,[3],inactive
NCCc1ccc(O)c(O)c1,Potency,[1],1.66 µM (active)
same,Potency,[2],inactive
same,outcome,[3],inactive
CCOC(=O)N1CCC(=C2c3ccc(Cl)cc3CCc3cccnc32)CC1,Potency,[1],23.5 µM (active)
same,Potency,[2],inactive
same,outcome,[3],inactive
same,Potency,[8],inactive
N#Cc1ccc(C(c2ccc(C#N)cc2)n2cncn2)cc1,Potency,[1],14.8 µM (active)
same,outcome,[3],inactive
same,Potency,[4],inactive
same,Potency,[5],inactive
same,Potency,[6],inactive
same,IC50 (viability decrease),[7],inactive
CCCS(=O)(=O)Nc1ccc(F)c(C(=O)c2c[nH]c3ncc(Cl)cc23)c1F,Potency,[1],16.6 µM (active)
same,Potency,[4],inactive
O=c1ncn2nc(Sc3ccc(F)cc3F)ccc2c1-c1c(Cl)cccc1Cl,Potency,[1],inactive
same,Potency,[4],14.8 µM (active)
same,Potency,[5],inactive
Cc1cn[nH]c1,Potency,[1],inactive
same,Potency,[2],inactive
same,outcome,[3],inactive
same,Potency,[8],inactive
CNC(=O)c1ccc(N2C(=S)N(c3ccc(C#N)c(C(F)(F)F)c3)C(=O)C2(C)C)cc1F,Potency,[1],inactive
same,Potency,[4],0.166 µM (active)
same,Potency,[5],inactive
same,IC50 (viability decrease),[7],23.5 µM (active)
